From PubChem BioAssay (Tox21)
Inconclusive results are not listed. Activity calls are given as the source filed them. Unless noted, the call rests on the fitted dose curve.

Key:
[1] = biological target: Peroxisome proliferator-activated receptor delta (Homo sapiens) (UniProt Q03181); experiment: qHTS assay to identify small molecule agonists of the peroxisome proliferator-activated receptor delta (PPARd) signaling pathway (AID 743212); further: on the % scale 0 is the no-effect control and ±100 the full control effect
Chain of Peroxisome proliferator-activated receptor delta (Homo sapiens) (Q03181 whole entry, looked up): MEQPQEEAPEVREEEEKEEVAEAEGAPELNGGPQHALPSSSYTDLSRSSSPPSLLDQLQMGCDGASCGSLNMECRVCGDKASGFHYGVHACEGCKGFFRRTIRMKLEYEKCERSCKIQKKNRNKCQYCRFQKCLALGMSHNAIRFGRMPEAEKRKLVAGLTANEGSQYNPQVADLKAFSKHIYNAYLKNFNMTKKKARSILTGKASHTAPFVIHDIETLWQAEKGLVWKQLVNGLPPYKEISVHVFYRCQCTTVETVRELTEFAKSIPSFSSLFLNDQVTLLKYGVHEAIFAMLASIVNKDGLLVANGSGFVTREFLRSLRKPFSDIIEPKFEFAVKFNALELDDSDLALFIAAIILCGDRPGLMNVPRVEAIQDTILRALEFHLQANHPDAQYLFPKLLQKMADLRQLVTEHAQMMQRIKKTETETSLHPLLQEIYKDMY
Procedure, shortened: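 Quantitative high-throughput agonist screen in a HEK293H beta-lactamase reporter line under UAS control. Compounds in DMSO, at 37 C. Fluorescence read after 2 h with FRET substrate at room temperature.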

[2] = qHTS assay to identify small molecule antagonists of the peroxisome proliferator-activated receptor delta (PPARd) signaling pathway - cell viability counter screen (AID 743213; active means well fitted curve in the direction sought with a large enough effect in the repeat runs; an effect the other way counts as inactive or inconclusive; further: on the % scale 0 is the no-effect control and ±100 the full control effect; nearly all actives have a fitted effect of over 50% in size)
Procedure, shortened: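 PPARd-bla HEK293H cells (3000/well) got compound plus 300 nM L165041 agonist for 17 h at 37 C. Viability in the same wells came from CellTiter-Glo luminescence after 30 min at room temperature.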

[3] = biological target: Peroxisome proliferator-activated receptor delta (Homo sapiens) (UniProt Q03181); experiment: qHTS assay to identify small molecule antagonists of the peroxisome proliferator-activated receptor delta (PPARd) signaling pathway (AID 743215; active means well fitted inhibition curve with a large enough effect in the signal ratio in the repeat runs, not every such curve was filed as active; the % refers to the signal ratio;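 further: cells stimulated with agonist L165041 at 300 nM final during compound exposure; series mostly up to about 62 µM; on the % scale 0 is the no-effect control and ±100 the full control effect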)
Procedure, shortened: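 With L165041 present at 300 nM final, compounds were incubated 17 h at 37 C on PPARd UAS-bla HEK293H cells. A FRET-based beta-lactamase substrate was then applied for 2 h at room temperature and fluorescence intensity recorded.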

[4] = qHTS assay to identify small molecule agonists of the farnesoid-X-receptor (FXR) signaling pathway - cell viability counter screen (AID 743218; active means well fitted curve in the direction sought with a large enough effect in the repeat runs; an effect the other way counts as inactive or inconclusive; further: on the % scale 0 is the no-effect control and ±100 the full control effect; nearly all actives have a fitted effect of over 45% in size)
Procedure, shortened: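 After 16 h at 37 C with test compounds, FXR-bla HEK 293T cells were given LiveBLAzer B/G substrate for 2 h at RT and then CellTiter-Glo; luminescence was taken after 30 min.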

[5] = qHTS assay to identify small molecule antagonists of the farnesoid-X-receptor (FXR) signaling pathway - cell viability counter screen (AID 743221; active means well fitted cell-killing curve with a large enough effect in the repeat runs, not every such curve was filed as active; further: on the % scale 0 is the no-effect control and ±100 the full control effect; nearly all actives have a fitted effect of over 50% in size)
Procedure, shortened: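 Cytotoxicity is taken from ATP luminescence (CellTiter-Glo, 30 min, room temperature) in FXR-bla HEK 293T cells previously incubated 16 h at 37 C with compound and chenodeoxycholic acid at 50 uM final.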

[6] = biological target: Vitamin D3 receptor (Homo sapiens) (UniProt P11473); experiment: qHTS assay to identify small molecule agonists of the vitamin D receptor (VDR) signaling pathway (AID 743222); further: on the % scale 0 is the no-effect control and ±100 the full control effect
Chain of Vitamin D3 receptor (Homo sapiens) (P11473 whole entry, looked up): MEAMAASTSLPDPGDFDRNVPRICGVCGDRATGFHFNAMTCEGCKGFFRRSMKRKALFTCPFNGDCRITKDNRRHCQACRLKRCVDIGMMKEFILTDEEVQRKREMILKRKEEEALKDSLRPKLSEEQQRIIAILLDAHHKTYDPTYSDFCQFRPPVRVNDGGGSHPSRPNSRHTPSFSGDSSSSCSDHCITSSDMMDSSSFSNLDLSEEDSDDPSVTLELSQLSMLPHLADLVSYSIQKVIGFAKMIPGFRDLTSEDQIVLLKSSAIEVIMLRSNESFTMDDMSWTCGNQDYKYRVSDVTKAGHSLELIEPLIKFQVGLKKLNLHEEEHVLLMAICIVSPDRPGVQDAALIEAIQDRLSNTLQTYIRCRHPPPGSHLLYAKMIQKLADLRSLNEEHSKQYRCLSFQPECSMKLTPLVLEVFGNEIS
Procedure, shortened: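 VDR-bla cells were seeded, left 4 h, treated with compounds in DMSO for 16 h, incubated 2 h at RT with B/G FRET substrate, and read for fluorescence.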

[7] = biological target: Vitamin D3 receptor (Homo sapiens) (UniProt P11473); experiment: qHTS assay to identify small molecule antagonists of the vitamin D receptor (VDR) signaling pathway (AID 743223; active means well fitted inhibition curve with a large enough effect in the signal ratio in the repeat runs, not every such curve was filed as active; the % refers to the signal ratio; further: on the % scale 0 is the no-effect control and ±100 the full control effect)
Procedure, shortened: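 Quantitative HTS in VDR-bla reporter cells stimulated with 1alpha,25-dihydroxyvitamin D3, 3 nM final. Compound exposure 16 h, 37C, 5% CO2. Read-out: beta-lactamase FRET substrate fluorescence, 2 h RT.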

[8] = qHTS assay to identify small molecule agonists of the vitamin D receptor (VDR) signaling pathway - cell viability counter screen (AID 743224; active means well fitted curve in the direction sought with a large enough effect in the repeat runs; an effect the other way counts as inactive or inconclusive; further: series mostly up to about 63 µM; on the % scale 0 is the no-effect control and ±100 the full control effect; nearly all actives have a fitted effect of over 50% in size)
Procedure, shortened: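 Here cell health was gauged by luminescent ATP detection (CellTiter-Glo, 30 min RT) in VDR-bla cells that had been incubated with test compounds for 16 h at 37C and 5% CO2.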

[9] = qHTS assay to identify small molecule antagonists of the vitamin D receptor (VDR) signaling pathway - cell viability counter screen (AID 743225; active means well fitted curve in the direction sought with a large enough effect in the repeat runs; an effect the other way counts as inactive or inconclusive; further: on the % scale 0 is the no-effect control and ±100 the full control effect; nearly all actives have a fitted effect of over 50% in size)
Procedure, shortened: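 Same-well multiplex: following 16 h treatment of HEK 293T cells carrying a UAS-driven beta-lactamase reporter with compound and agonist (3 nM final), and a 2 h FRET substrate step, CellTiter-Glo was added and luminescence read after 30 min.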

[10] = qHTS assay to identify small molecule agonists of the NFkB signaling pathway (AID 1159509; active means well fitted curve in the direction sought with a large enough effect in the signal ratio in the repeat runs, not every such curve was filed as active; the % refers to the signal ratio)
Procedure, shortened: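 After overnight attachment, reporter cells received test compounds, DMSO or positive controls and were incubated 5 hr at 37 C. FRET substrate was then added for 1.5 hr at room temperature before dual-emission fluorescence reading.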

[11] = qHTS assay to identify small molecule agonists of the NFkB signaling pathway - cell viability counter screen (AID 1159515); further: series mostly up to about 61 µM; on the % scale 0 is the no-effect control and ±100 the full control effect; nearly all actives have a fitted effect of over 55% in size
Procedure, shortened: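 5 hr compound treatment of NFkB-bla ME-180 cells (2,000/well, seeded overnight beforehand), followed by reporter substrate for 1.5 hr. CellTiter-Glo added afterward; luminescence after 30 min RT.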

[12] = qHTS assay to identify small molecule agonists of the endoplasmic reticulum stress response signaling pathway (AID 1159516; active means well fitted activation curve with a large enough effect in the signal ratio in the repeat runs, not every such curve was filed as active; the % refers to the signal ratio; further: on the % scale 0 is the no-effect control and ±100 the full control effect)
Procedure, shortened: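 Reporter HeLa cells (ESRE-beta-lactamase) underwent 5 hr compound incubation at 37 C and 5% CO2 in quantitative HTS format. Detection followed 2 hr of FRET substrate loading at room temperature.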

[13] = qHTS assay to identify small molecule agonists of the endoplasmic reticulum stress response signaling pathway - cell viability counter screen (AID 1159517)
Procedure, shortened: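 Counter-screen wells were identical to the reporter wells. Cells were plated at 1,500 per well and dosed for 5 hr, then read for luminescence 30 min after CellTiter-Glo addition.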

[14] = qHTS assay to identify small molecule antagonists of the retinoid-related orphan receptor gamma (ROR-gamma) signaling pathway - cell viability counter screen (AID 1159520; active means well fitted curve in the direction sought with a large enough effect in the repeat runs; an effect the other way counts as inactive or inconclusive)
Procedure, shortened: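 Tet-on ROR gamma CHO cells were given compounds for 2 hr, then doxycycline hyclate at 1 uM final, and incubated 16 hr at 37 C. Viability was measured as ATP content by CellTiter-Glo luminescence.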

[15] = biological target: Nuclear receptor ROR-gamma (Homo sapiens) (UniProt P51449); experiment: qHTS assay to identify small molecule antagonists of the retinoid-related orphan receptor gamma (ROR-gamma) signaling pathway (AID 1159521; active means well fitted curve in the direction sought with a large enough effect in the repeat runs; an effect the other way counts as inactive or inconclusive)
Procedure, shortened: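 Inducible-expression reporter assay: doxycycline (1 uM final) switched on RORγ in CHO cells bearing a ROR response element-luciferase construct, with test compounds present from 2 h beforehand. Decreased luminescence after 16 h defined antagonist activity.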

[16] = qHTS assay to identify small molecule agonists of the AP-1 signaling pathway - cell viability counter screen (AID 1159525); further: nearly all actives have a fitted effect of over 55% in size
Procedure, shortened: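 AP-1-bla ME-180 cells in Opti-MEM with 0.5% dialyzed FBS, compound exposure 5 h at 37 C in 15-point titration. Viability read in the same wells as ATP content by CellTiter-Glo luminescence, normalised to tetra-n-octylammonium bromide and DMSO controls.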

[17] = qHTS assay to identify small molecule agonists of the AP-1 signaling pathway (AID 1159526); further: on the % scale 0 is the no-effect control and ±100 the full control effect
[18] = biological target: Retinoic acid receptor RXR-alpha (Homo sapiens) (UniProt P19793); experiment: qHTS assay to identify small molecule agonists of the RXR signaling pathway (AID 1159527); further: on the % scale 0 is the no-effect control and ±100 the full control effect; nearly all actives have a fitted effect of over 35% in size
Chain of Retinoic acid receptor RXR-alpha (Homo sapiens) (P19793 whole entry, looked up): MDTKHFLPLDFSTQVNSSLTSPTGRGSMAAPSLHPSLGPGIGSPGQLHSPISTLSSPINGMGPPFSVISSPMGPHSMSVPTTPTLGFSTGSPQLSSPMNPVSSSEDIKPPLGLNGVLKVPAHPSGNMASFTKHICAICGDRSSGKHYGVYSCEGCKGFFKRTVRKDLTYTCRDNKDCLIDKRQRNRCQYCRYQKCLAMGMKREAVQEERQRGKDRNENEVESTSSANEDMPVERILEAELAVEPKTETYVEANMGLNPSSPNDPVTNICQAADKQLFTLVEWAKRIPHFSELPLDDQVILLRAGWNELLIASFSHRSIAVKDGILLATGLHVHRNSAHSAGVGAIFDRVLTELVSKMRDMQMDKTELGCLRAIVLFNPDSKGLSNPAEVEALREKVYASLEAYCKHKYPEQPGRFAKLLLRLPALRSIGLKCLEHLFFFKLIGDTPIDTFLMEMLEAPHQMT
Procedure, shortened: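 Compounds in DMSO were added to RXR-alpha-UAS-bla HEK 293T cells kept in 2% charcoal-stripped serum, and incubated 16 hr at 37 C with 5% CO2. Reporter signal came from a 2 hr B/G FRET substrate step.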

[19] = biological target: Bile acid receptor (Homo sapiens) (UniProt Q96RI1); experiment: qHTS assay to identify small molecule antagonists of the farnesoid-X-receptor (FXR) signaling pathway (AID 743217; active means well fitted inhibition curve with a large enough effect in the signal ratio in the repeat runs, not every such curve was filed as active; the % refers to the signal ratio; further: on the % scale 0 is the no-effect control and ±100 the full control effect)
Chain of Bile acid receptor (Homo sapiens) (Q96RI1 whole entry, looked up): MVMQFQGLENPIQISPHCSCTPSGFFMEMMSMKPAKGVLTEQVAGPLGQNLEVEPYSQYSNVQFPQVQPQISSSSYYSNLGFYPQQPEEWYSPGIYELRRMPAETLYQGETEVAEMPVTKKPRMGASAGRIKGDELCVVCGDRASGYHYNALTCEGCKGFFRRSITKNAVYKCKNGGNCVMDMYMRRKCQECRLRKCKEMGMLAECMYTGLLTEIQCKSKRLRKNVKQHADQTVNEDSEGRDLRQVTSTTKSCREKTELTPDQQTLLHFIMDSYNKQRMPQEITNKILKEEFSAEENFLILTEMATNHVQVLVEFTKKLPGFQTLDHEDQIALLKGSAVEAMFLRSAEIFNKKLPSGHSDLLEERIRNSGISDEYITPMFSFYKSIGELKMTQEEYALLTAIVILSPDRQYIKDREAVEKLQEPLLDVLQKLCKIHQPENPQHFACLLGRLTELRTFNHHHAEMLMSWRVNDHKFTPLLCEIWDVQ
Procedure, shortened: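 In this cell-based antagonist screen, inhibition of CDCA-driven (50 uM final) UAS-beta-lactamase expression in HEK 293T cells was measured by FRET fluorescence following 16 h compound exposure at 37 °C.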

[20] = biological target: Bile acid receptor (Homo sapiens) (UniProt Q96RI1); experiment: qHTS assay to identify small molecule agonists of the farnesoid-X-receptor (FXR) signaling pathway (AID 743220; active means well fitted activation curve with a large enough effect in the signal ratio in the repeat runs, not every such curve was filed as active; the % refers to the signal ratio; further: on the % scale 0 is the no-effect control and ±100 the full control effect)
Procedure, shortened: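 Beta-lactamase reporter under UAS control in GeneBLAzer FXR HEK 293T cells (5000/well) measured with LiveBLAzer FRET substrate after 2 h at room temperature. Compound exposure lasted 16 h at 37C.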

O=P(O)(O)CN(CP(=O)(O)O)CP(=O)(O)O
inactive: outcome [1] | Potency [2] | Potency [3] | Potency [4] | Potency [5] | outcome [6] | outcome [7] | Potency [8] | Potency [9] | outcome [10] | outcome [11] | outcome [12] | Potency [13] | Potency [14] | Potency [15] | Potency [16] | outcome [17] | Potency [18]

CCCCCCC(=O)CCCCCC/C=C/C[C@@H](O)[C@H](O)[C@@](N)(CO)C(=O)O
inactive: outcome [1] | Potency [2] | Potency [3] | Potency [5] | outcome [6] | outcome [7] | Potency [8] | Potency [9] | outcome [10] | outcome [11] | outcome [12] | Potency [13] | activity, negative = cytotoxicity [14] 4.11% [at 19 µM] | activity change, negative = inhibition [15] -12.3% [at 19 µM] | viability change, negative = cytotoxic [16] -3.45% [at 15.8 µM] | activation [17] -2.3% [at 15.8 µM] | activation [18] 1.63% [at 15.8 µM]

CC[C@@H](CO)NC(=O)[C@@H]1C=C2c3cccc4[nH]cc(c34)C[C@H]2N(C)C1
inactive: outcome [1] | Potency [2] | Potency [3] | Potency [4] | Potency [5] | Potency [8] | outcome [10] | outcome [11] | outcome [12] | Potency [13] | Potency [14] | Potency [15] | Potency [16] | outcome [17] | Potency [18]

CCN[C@@H](C)Cc1ccccc1
inactive: outcome [1] | Potency [2] | outcome [19] | Potency [4] | outcome [20] | Potency [5] | outcome [6] | outcome [7] | Potency [8] | Potency [9] | outcome [10] | outcome [11] | outcome [12] | Potency [13] | Potency [14] | Potency [15] | Potency [16] | outcome [17] | Potency [18]

CN1C(=O)COc2c(C(=O)NC3CN4CCC3CC4)cc(Cl)cc21 (stereo not given)
inactive: outcome [1] | Potency [2] | Potency [3] | Potency [4] | Potency [5] | outcome [6] | outcome [7] | Potency [8] | Potency [9] | outcome [10] | outcome [11] | outcome [12] | Potency [13] | Potency [14] | Potency [15] | Potency [16] | outcome [17] | Potency [18]

O=C(NC(=O)c1c(F)cccc1F)Nc1cc(Cl)c(F)c(Cl)c1F
inactive: outcome [1] | Potency [2] | Potency [3] | Potency [4] | Potency [5] | outcome [6] | outcome [7] | Potency [8] | outcome [10] | outcome [11] | outcome [12] | Potency [13] | Potency [14] | Potency [15] | Potency [16] | outcome [17] | Potency [18]

CCCOc1nn(C(=O)NS(=O)(=O)c2ccccc2C(=O)OC)c(=O)n1C
inactive: outcome [1] | Potency [2] | Potency [3] | Potency [5] | outcome [6] | Potency [8] | Potency [9] | outcome [10] | outcome [11] | outcome [12] | Potency [13] | Potency [14] | Potency [15] | Potency [16] | outcome [17] | Potency [18]

CCCC(C)(COC(N)=O)COC(N)=O
inactive: outcome [1] | Potency [2] | Potency [3] | Potency [4] | Potency [5] | outcome [6] | outcome [7] | Potency [8] | Potency [9] | outcome [10] | outcome [11] | outcome [12] | Potency [13] | Potency [14] | Potency [15] | Potency [16] | outcome [17] | Potency [18]

NC1(c2ccccc2)CCCCC1
inactive: outcome [1] | Potency [2] | Potency [3] | Potency [4] | outcome [20] | Potency [5] | Potency [8] | Potency [9] | outcome [10] | outcome [11] | outcome [12] | Potency [13] | Potency [14] | Potency [15] | Potency [16] | outcome [17] | Potency [18]
